Consider 65 molecules from PubChem BioAssay AID686979 (National Center for Advancing Translational Sciences (NCATS), 2013).

Among all 420,000 compounds or so, about 50,000 (12%) were called active. A call without a number means that no potency is given here. Another 26% or so got no clear call; they are omitted. Calls follow the shape of the dose curve; as a rule, active = well fitted inhibition curve with a large enough effect; inconclusive = small, poorly fitted or top-dose-only effect; inactive = flat fitted curve, though single readings scatter. For the sample, actives were picked, then their nearest neighbours and some compounds at random.
Potency is read from the fitted curve at half-maximal effect.

The assay is described as follows: qHTS for Inhibitors of human tyrosyl-DNA phosphodiesterase 1 (TDP1): qHTS in cells in presence of CPT. Also: nearly all actives have a fitted effect of over 55% in size. The following applies: chicken DT40 Tdp1-/-;hTDP1 cells + 20 nM CPT, ATP luminescence, 48 h; series mostly up to 46.2 µM. In short, it runs like this:
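Chicken DT40 Tdp1-/- cells stably complemented with human TDP1 were seeded at 400 cells/well in medium containing 20 nM camptothecin, exposed to pin-transferred compounds, and grown at 37 °C for at least 48 hr. Viability was read as ATP luminescence.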
For orientation: In qHTS, concentration-response curves come from the screen itself.
Turning to `O=C(Nc1ccccc1)Nc1nc2ccccc2s1`, the Potency result is “inactive”.

For `NNC(=O)c1ccc(COCC(F)(F)C(F)F)cc1`, the Potency entry was “inactive”. In the case of `CCCc1nc2c([nH]1)C(c1cccnc1)C(C#N)=C(N)O2` (stereo not given) it was “inactive”; in that of `N#C/C(=C\c1ccc(O)c(O)c1)C(N)=O`, “inactive”; in that of `CC(C)n1cnc2c(NCc3ccccc3)cc(OCC3CCN(C)CC3)cc21`, 20.6 µM (active). For `Cc1ccc(S(=O)(=O)NCCCn2ccnc2)cc1C(=O)NC(C)C`, the Potency entry was “inactive”. With `Cc1nn(-c2ccccc2)c(C)c1NC(=O)COc1ccc(Cl)cc1Cl` the figure was 16.4 µM (active); with `O=C(COC(=O)c1ncc(Cl)c(Cl)c1Cl)NCc1ccccc1`, “inactive”; with `CCCC(C)NC(=O)C1CCN(C(=O)C2CC(=O)N(c3ccc(C)cc3)C2)CC1` (stereo not given), “inactive”.

As to `COC(=O)c1ccc(CSc2nncn2C)cc1`, the Potency entry is “inactive”. `Oc1ccc(N=Nc2nccs2)c(O)c1`: the Potency was 10.3 µM (active). For the molecule `Cc1noc(C)c1S(=O)(=O)N(C)Cc1ccccc1`, the Potency result was “inactive”. For the molecule `COc1ccc(-c2cc(C(=O)NCCCN3CCOCC3)no2)cc1`, the Potency result was “inactive”.

With `COc1ccc(C(=S)Nc2ccccc2)cc1`, the Potency entry was “inactive”. Regarding `COc1ccc(N2C(=O)C(O)C2c2ccc(C)cc2)cc1` (stereo not given), the Potency entry is “inactive”. `Cc1ccc(CNC(=O)CCNS(=O)(=O)c2cccc3nonc23)cc1`: the Potency result was “inactive”.

As to `O=C(N/N=C/c1ccc(Br)o1)c1cncc(Br)c1`, the Potency result is “inactive”. For `CCCCC(O)(CCCC)C(=O)NN(C(=O)CCl)c1ccccc1`, the Potency was 14.6 µM (active).

In the case of `C[C@H](CO)N1C[C@H](C)[C@@H](CN(C)C(=O)c2cccc(F)c2)Oc2cc(-c3cncnc3)ccc2S1(=O)=O`, the Potency result is “inactive”. Consider `CCSC1=NCCN1C(=O)c1ccc(S(=O)(=O)N(CC)CC)cc1`, for which the Potency result was “inactive”. In the case of `CC(C)(C)SCCSC1=CC(=O)CC(c2ccccc2)C1` (stereo not given) it was “inactive”; in that of `COc1ccc(CCOC2OC(CO)C(OC(=O)/C=C/c3ccc(O)c(OC)c3)C(O[C@H]3O[C@@H](C)[C@H](O)[C@@H](O)[C@H]3O)C2O)cc1O` (stereo not given in full), “inactive”. As to `Cc1nc(SCC(=O)NC2CCCC2)[nH]c(=O)c1C`, the Potency result was “inactive”.

Turning to `Cc1ccc(S(=O)(=O)NC(C(=O)N2CCOCCOCCOCCOCC2)c2ccccc2)cc1` (stereo not given), the Potency result is “inactive”.

As to `CC(C)(C)c1ccc(C(=O)NCCC(=O)NCc2ccco2)cc1`, the Potency result was “inactive”. Regarding `Nc1ccccc1SCc1cc([N+](=O)[O-])cc2c1OCOC2`, the Potency result is “inactive”. For `O=C(COC(=O)c1ncc(Cl)c(Cl)c1Cl)NCc1cccs1`, the Potency result is “inactive”. Turning to `COc1ccc(-c2cn3nc(N4CCCC(C(=O)NCCCOC(C)C)C4)sc3n2)cc1` (stereo not given), the Potency is 13 µM (active). As to `O=C(NCc1ccc(Cl)c(Cl)c1)c1cccnc1`, the Potency result is “inactive”. `CCCCN1C(=O)C(CC(=O)NCc2cccs2)CC(C(=O)N2CCOCC2)=C1C` (stereo not given): the Potency result is “inactive”. `Nc1nnnn1/N=C/c1cc([N+](=O)[O-])ccc1O`: the Potency result was “inactive”.

In the case of `CSc1ccc(S(=O)(=O)N2CCC(C(=O)NCc3ccncc3)CC2)cc1`, the Potency result was “inactive”.

Take `O=S(=O)(NC1CC2CCC1C2)c1ccc(Cl)cc1` (stereo not given): the Potency entry is “inactive”. Turning to `COc1ccccc1CNCc1ccc(C(=O)O)s1`, the Potency result is “inactive”. Consider `Cc1n[nH]c(=O)n1-c1ccc(C(C)C)cc1`, for which the Potency result was “inactive”. `CC(=O)Nc1ccc(NC(=O)c2sc3nc4c(c(-c5ccc(C)cc5)c3c2N)CCC4)cc1`: the Potency entry was “inactive”. With `COC(=O)c1cccc(C(=O)N2CCCC(Nc3ccc4c(c3)OCCO4)C2)c1` (stereo not given) the entry was “inactive”. On to `CCOc1cc(C(=S)N2CCOCC2)ccc1OS(=O)(=O)c1ccc(Br)cc1`, for which the Potency result was “inactive”. As for `O=C(NCCOc1ccccc1Cl)C(=O)Nc1ccccc1`, the Potency is 20.6 µM (active).

For the molecule `Cc1onc(C(=O)Nc2ccc3c(c2)OCO3)c1[N+](=O)[O-]`, the Potency result is “inactive”. `COCCn1c(N)c(NCc2ccccc2)c(=O)[nH]c1=O`: the Potency entry was “inactive”. With `COCCN(C(=O)c1ccco1)c1nnc(-c2ccc(OC)cc2)s1` the entry was “inactive”. In the case of `Cc1ccc(S(=O)(=O)n2nc(C)c(S(=O)(=O)N3CCCCCC3)c2C)cc1` it was “inactive”; in that of `CC(C)(C(=O)NO)c1ccccc1`, “inactive”; in that of `COc1ccc(Cn2c(=O)oc3ccccc32)cc1`, “inactive”.

Turning to `COc1ccccc1NC(=O)c1cc(N2C(=O)C3C4CCC(C4)C3C2=O)ccc1Cl` (stereo not given), the Potency entry is “inactive”. As to `O=C(O)CCn1c(Cc2ccccc2)nc2ccccc21`, the Potency result is “inactive”.

Regarding `CCOc1ccc(CNC(=O)Cn2cc3c(n2)-c2c(oc(C(=O)N4CCCC4)c2C)CC3)cc1`, the Potency is 29.1 µM (active). For `COc1cccc(N(CC(=O)NC2CCCC2)C(=O)Cn2nnc(-c3ccc(C)o3)n2)c1`, the Potency result was “inactive”.

For `CCOc1ccc(N(CC(=O)NCc2ccc(OC)cc2)S(=O)(=O)c2c(C)noc2C)cc1`, the Potency result is “inactive”.

Consider `CCc1nonc1NC(=O)c1oc2ccc(Cl)cc2c1C`, for which the Potency result is “inactive”. For the molecule `O=C(NCCC1CCCCN1S(=O)(=O)c1ccccc1)C(=O)NCC1CCCO1` (stereo not given), the Potency entry is “inactive”.

For the molecule `C[C@@H](NC(=O)OC(C)(C)C)c1nnc(S(=O)(=O)Cc2ccccc2)o1`, the Potency was 0.651 µM (active). Regarding `CC(C)c1ccc(C(=O)NCCCc2ccccc2)cc1`, the Potency entry was “inactive”. Turning to `O=[N+]([O-])c1c(NCCO)cc(Sc2nc3ccccc3s2)c2nonc12`, the Potency was 0.82 µM (active). On to `CSc1ncccc1C(=O)NCC(c1ccco1)N1CCCCC1` (stereo not given), for which the Potency entry was “inactive”. Take `CC(C)=C(NC(=O)c1ccco1)C(=O)NCCc1nc2ccccc2[nH]1`: the Potency entry was “inactive”. With `Cc1nnc(SCC(=O)NCCOc2ccc(Cl)cc2)n1-c1ccccc1` the entry was “inactive”; with `COc1ccc(CCNC(=S)N2CCN(S(=O)(=O)c3ccc(Cl)cc3)CC2)cc1`, “inactive”; with `CC(=O)Nc1ccc(S(=O)(=O)NCCC(=O)N2CCN(c3ccccc3Cl)CC2)cc1`, 20.6 µM (active). For the molecule `CCC1=Nc2cc(C(=O)NCCCOC(C)C)ccc2Sc2ccc(C)cc21`, the Potency is 0.92 µM (active).

In the case of `O=C(NCCCN1CCOCC1)c1ccc([N+](=O)[O-])cc1[N+](=O)[O-]`, the Potency result was “inactive”. On to `OC(c1nc2ccc(F)cc2[nH]1)C(O)c1nc2ccc(F)cc2[nH]1` (stereo not given), for which the Potency entry is “inactive”. `CCNC(=O)c1ccc(OCC(=O)Nc2ccc(F)cc2)c(OC)c1`: the Potency result is “inactive”. Turning to `COc1ccc(NC(=O)CCNC(=O)Cn2ccc3ccccc3c2=O)c(OC)c1`, the Potency result was “inactive”.
